The values that follow come from ChEMBL document CHEMBL3988442, “University of Dundee, Small-Polar-MMV Screening Library” (2021).

Holding throughout (set-up): scale not given: direction of the effect not stated beside the values
Experiment [1] addresses Protein translocase subunit SecA (Escherichia coli (strain K12)) (UniProt P10408). Briefly: Assay to Identify E. coli SecA ATPase Inhibitors. Type of experiment: functional. Conditions: 30 µM.
Experiment [2] deals with T1, Ubiquitin-activating enzyme e1, putative (Leishmania donovani (strain BPK282A1)) (UniProt E9BSI1).
T1 sequence (whole entry): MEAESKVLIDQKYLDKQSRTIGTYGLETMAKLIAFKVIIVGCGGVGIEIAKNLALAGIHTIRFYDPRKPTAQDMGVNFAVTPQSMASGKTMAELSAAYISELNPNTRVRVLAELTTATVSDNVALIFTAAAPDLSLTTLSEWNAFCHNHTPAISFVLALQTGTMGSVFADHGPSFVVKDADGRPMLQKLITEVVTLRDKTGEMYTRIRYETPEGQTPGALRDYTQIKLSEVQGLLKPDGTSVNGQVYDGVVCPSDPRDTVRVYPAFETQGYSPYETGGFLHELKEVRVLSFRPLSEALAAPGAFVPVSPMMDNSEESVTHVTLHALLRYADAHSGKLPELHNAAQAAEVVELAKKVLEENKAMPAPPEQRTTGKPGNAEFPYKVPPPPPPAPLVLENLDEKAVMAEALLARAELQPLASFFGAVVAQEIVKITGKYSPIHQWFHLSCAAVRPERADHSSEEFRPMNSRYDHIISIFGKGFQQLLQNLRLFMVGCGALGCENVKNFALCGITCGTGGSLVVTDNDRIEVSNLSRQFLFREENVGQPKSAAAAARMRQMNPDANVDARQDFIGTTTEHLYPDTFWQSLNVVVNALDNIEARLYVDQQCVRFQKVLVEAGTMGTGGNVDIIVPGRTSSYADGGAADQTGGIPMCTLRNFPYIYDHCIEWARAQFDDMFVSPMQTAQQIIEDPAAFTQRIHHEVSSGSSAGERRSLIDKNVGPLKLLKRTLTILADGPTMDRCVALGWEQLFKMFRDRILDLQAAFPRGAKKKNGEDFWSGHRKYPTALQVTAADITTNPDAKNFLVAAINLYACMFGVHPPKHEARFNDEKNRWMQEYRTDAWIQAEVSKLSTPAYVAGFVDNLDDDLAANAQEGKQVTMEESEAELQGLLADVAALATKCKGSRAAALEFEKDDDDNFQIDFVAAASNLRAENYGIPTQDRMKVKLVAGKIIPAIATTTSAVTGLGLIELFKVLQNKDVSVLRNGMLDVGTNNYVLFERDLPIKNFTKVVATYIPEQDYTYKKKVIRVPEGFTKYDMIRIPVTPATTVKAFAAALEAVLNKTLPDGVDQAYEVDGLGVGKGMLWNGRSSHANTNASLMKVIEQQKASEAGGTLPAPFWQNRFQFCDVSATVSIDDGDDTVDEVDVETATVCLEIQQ
Briefly: Leishmania donovani Ubiquitin Activating Enzyme (LdE1). Type of experiment: functional. Conditions: 30 µM.

In experiment [3] the target is AMP-activated protein kinase, AMPK (Homo sapiens) (UniProt P54646+O43741+P54619+Q9UGJ0+Q9Y478+Q13131+Q9UGI9). Nature of the experiment: AMP-dependent Kinase enzyme assay. An in vitro enzyme assay that detects ADP turnover that is directly proportional to AMPK activity. This uses naive AMPK that is activated during the assay with MK-8722. Type of experiment: functional. Conditions: 30 µM.

In experiment [4] the target is Sialic acid-binding Ig-like lectin 9 (Homo sapiens) (UniProt Q9Y336). Briefly: Hs-Siglec9 ALPHAscreen SOP 20170721. The following applies: 10 µM. (In general: In Alpha technology, singlet oxygen from a donor bead excites a nearby acceptor bead.)
Sialic acid-binding Ig-like lectin 9 (Homo sapiens), sequence (Q9Y336 whole entry): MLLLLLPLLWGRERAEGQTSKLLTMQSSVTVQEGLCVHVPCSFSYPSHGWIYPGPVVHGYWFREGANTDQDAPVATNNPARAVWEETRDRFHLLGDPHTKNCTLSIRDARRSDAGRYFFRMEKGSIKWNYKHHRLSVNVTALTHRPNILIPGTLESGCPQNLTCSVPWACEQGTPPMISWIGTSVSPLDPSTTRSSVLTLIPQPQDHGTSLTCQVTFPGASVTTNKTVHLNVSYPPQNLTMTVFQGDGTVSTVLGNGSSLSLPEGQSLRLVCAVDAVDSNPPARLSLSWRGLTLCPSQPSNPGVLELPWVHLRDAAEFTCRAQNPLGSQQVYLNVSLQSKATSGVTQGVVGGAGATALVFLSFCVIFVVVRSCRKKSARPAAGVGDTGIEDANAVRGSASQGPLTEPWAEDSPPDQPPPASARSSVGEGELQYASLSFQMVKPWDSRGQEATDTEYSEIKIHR
Experiment [5] relates to Trypanosoma cruzi. Nature of the experiment: Trypanosoma cruzi phosphomannomutase and mannose-1-phosphate guanylyltransferase assay. The experiment is classed as functional. The following applies: 10 µM.
In experiment [6] the target is T2, Arginase-2, mitochondrial (Homo sapiens) (UniProt P78540).
T2 sequence (whole entry): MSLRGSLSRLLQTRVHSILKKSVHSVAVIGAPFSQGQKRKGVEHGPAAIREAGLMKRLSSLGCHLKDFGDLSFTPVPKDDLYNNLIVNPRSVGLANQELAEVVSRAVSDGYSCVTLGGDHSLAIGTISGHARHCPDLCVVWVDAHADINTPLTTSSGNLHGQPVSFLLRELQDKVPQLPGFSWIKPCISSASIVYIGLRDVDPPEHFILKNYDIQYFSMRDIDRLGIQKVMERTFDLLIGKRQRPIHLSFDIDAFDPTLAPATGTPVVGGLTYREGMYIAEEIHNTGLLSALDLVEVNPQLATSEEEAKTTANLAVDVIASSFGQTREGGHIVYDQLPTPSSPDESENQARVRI
Briefly: in vitro enzyme assay to detect the production of urea directly proportional to the activity of Arginase II. Also: in the data most compounds retested in dose-response had high values. The experiment is classed as functional. The following applies: 33.3 µM.

Experiment [7] addresses T3, Proteasome subunit beta (Trypanosoma cruzi) (UniProt O96673).
T3 sequence (whole entry): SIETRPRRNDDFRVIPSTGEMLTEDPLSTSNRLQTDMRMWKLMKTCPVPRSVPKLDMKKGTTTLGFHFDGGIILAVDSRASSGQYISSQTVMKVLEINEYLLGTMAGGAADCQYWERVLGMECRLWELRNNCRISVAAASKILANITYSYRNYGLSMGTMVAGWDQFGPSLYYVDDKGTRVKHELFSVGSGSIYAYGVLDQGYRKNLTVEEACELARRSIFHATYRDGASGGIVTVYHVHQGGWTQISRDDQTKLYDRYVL
Nature of the experiment: Trypanosoma cruzi proteasome chymotrypsin-like activity (TcProtChymo) assay. Also: in the data most compounds retested in dose-response had high values. The experiment is classed as functional. Conditions: 9.37 µM.

For experiment [8], the species on record is Homo sapiens. Nature of the experiment: To identify inhibition of the IFN signalling (Jak-Stat) pathway via expression of an eGFP reporter gene under the control of an IFN-stimulated response element (ISRE) containing MxA promoter. The experiment is classed as functional. Conditions: 30 µM.
In experiment [9] the target is T4, Tyrosyl-tRNA synthetase, putative (Trypanosoma cruzi (strain CL Brener)) (UniProt Q4DSP6).
T4 sequence (whole entry): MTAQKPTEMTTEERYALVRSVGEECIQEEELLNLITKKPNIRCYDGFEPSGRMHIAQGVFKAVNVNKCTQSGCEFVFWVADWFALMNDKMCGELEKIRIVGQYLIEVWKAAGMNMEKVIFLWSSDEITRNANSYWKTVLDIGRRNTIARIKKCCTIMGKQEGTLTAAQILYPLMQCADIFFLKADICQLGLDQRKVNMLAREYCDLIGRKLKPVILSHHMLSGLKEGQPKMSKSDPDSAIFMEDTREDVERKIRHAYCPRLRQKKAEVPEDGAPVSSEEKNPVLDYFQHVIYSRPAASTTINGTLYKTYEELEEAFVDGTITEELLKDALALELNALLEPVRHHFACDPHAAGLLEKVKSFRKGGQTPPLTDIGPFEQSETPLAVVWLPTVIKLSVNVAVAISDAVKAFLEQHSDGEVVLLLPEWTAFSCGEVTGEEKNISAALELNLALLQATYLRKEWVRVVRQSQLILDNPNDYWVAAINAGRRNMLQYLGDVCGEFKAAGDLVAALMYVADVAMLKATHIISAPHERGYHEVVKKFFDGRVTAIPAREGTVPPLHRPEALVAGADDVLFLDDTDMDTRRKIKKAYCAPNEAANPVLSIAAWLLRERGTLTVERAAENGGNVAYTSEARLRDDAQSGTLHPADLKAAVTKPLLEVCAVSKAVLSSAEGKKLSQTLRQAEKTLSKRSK
Nature of the experiment: Trypanosoma cruzi tyrosyl tRNA synthetase (TcYRS) _High Tyrosine SOP. Also: in the data most compounds retested in dose-response had high values. Type of experiment: functional. The following applies: 30 µM.

The target in experiment [10] is T4, Tyrosyl-tRNA synthetase, putative (Trypanosoma cruzi (strain CL Brener)). Nature of the experiment: Trypanosoma cruzi tyrosyl tRNA synthetase (TcYRS) SOP. Type of experiment: functional. The following applies: 30 µM.
For experiment [11], the target named is Chromo domain-containing protein 1 (Saccharomyces cerevisiae (strain ATCC 204508 / S288c) (Baker's yeast)) (UniProt P32657). Nature of the experiment: ScCHD-1 Enzyme Inhibition Assay. Also: in the data most compounds retested in dose-response had high values. The experiment is classed as functional. The following applies: 30 µM.
Chromo domain-containing protein 1 (Saccharomyces cerevisiae (strain ATCC 204508 / S288c) (Baker's yeast)), sequence (P32657 whole entry, the tested form may be a part): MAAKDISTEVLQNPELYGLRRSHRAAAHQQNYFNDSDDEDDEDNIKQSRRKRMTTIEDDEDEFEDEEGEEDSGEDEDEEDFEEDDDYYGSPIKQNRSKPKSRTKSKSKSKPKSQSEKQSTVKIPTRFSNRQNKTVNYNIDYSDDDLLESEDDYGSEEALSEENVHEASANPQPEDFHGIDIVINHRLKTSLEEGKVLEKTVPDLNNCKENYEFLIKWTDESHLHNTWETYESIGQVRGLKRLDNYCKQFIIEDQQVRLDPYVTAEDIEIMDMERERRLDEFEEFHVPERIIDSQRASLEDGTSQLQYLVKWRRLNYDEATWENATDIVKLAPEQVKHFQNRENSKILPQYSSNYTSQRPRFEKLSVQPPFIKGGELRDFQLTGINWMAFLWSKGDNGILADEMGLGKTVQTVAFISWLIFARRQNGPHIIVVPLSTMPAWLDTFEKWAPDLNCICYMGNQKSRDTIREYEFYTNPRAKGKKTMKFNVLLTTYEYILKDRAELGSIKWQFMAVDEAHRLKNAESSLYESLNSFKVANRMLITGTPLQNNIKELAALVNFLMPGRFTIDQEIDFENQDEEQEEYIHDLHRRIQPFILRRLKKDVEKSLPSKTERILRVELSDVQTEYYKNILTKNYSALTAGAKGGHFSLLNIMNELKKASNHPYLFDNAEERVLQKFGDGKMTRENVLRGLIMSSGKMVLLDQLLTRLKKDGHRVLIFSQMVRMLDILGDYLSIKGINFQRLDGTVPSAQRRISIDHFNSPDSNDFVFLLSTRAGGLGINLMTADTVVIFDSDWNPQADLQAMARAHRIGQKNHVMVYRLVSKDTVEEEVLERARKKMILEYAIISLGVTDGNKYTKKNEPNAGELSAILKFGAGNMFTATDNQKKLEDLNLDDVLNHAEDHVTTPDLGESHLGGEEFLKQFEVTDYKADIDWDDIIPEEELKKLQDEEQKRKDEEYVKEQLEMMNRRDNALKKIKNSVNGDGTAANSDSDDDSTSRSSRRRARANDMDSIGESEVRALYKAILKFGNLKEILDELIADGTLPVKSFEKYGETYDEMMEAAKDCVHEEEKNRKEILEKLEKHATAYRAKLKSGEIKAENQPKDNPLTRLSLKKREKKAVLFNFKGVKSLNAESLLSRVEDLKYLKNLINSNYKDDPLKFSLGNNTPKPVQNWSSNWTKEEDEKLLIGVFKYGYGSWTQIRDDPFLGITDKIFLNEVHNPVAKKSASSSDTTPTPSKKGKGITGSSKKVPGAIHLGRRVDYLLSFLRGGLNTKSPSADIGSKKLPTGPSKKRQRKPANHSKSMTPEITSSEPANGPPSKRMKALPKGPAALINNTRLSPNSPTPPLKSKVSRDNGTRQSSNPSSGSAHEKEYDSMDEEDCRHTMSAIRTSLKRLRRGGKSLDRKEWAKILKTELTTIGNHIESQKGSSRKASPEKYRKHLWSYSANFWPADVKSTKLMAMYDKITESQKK

For some of these results: Potency and affinity values are given separately.

Protein translocase subunit SecA (Escherichia coli (strain K12)), sequence (P10408 whole entry): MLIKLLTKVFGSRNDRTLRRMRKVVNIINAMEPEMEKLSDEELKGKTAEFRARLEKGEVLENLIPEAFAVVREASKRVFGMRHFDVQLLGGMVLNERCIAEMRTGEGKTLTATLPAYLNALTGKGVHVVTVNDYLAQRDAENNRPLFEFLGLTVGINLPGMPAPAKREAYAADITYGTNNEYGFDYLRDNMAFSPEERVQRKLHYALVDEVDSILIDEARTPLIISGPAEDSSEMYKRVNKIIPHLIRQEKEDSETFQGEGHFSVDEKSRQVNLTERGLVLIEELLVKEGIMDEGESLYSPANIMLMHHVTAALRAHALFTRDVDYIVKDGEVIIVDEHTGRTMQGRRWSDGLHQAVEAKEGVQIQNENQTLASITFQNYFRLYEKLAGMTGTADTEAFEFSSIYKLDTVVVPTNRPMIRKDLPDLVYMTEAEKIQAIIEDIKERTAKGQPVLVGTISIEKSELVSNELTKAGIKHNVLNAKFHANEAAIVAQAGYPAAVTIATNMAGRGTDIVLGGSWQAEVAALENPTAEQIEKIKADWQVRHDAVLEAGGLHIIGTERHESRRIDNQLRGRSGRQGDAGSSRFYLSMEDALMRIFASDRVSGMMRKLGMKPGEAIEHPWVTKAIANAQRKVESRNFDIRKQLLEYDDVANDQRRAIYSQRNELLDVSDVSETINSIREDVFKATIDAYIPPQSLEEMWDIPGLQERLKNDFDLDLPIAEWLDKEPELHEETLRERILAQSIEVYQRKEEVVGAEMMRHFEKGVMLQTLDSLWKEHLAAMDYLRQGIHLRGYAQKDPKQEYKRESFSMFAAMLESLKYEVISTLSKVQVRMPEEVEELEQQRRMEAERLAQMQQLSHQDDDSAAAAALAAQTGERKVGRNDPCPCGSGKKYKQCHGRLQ

`Cc1nn(C)c(C)c1CC(=O)N1CCC(Nc2cccnn2)CC1`: the Percent Effect in [1] is -5.77%; in experiment [2], -13.2%; in experiment [3], -1.31%; in experiment [4], -4.49%; in experiment [5], 9.59%; in [6] it was -1.92%. Besides, the Percent Effect was 5.85% in [7]; 9.42% in experiment [8]; 5.39% in [9]; 9.76% in experiment [10]; -11.7% in [11].
As to `O=C([C@H]1CCCO1)N1CCCC2(CCN(Cc3ccncc3)C2=O)C1` (stereo partly specified), the Percent Effect in experiment [1] is -1.19%; in [2], 10.4%; in experiment [3], 3.88%; in experiment [4], -8.92%; in [5] it was -7.79%; in experiment [6], 7.1%. Also, the Percent Effect in experiment [7] was 11.3%; in [8], 31.4%; in experiment [9], 3.17%; in experiment [10] it was 6.41%; in [11], -8.64%.
Consider `CN1CCOC(CNCc2cccc(OCC(F)(F)F)c2)C1` (stereo unspecified), for which the Percent Effect was -3.56% in experiment [1]; 5.06% in experiment [2]; -19.3% in [3]; 12.1% in experiment [4]; -1.79% in experiment [5]; 0.38% in [6]. In addition, the Percent Effect in experiment [7] was -6.31%; in experiment [8] it was 0.0497%; in [9], 4.43%; in [10], 1.27%; in [11], -2.57%.
As for `CCn1nc(C)c(CNC(=O)c2cn(CC3CCCO3)nn2)c1C` (stereo unspecified), the Percent Effect was -6.8% in experiment [1]; 0% in experiment [2]; -1.16% in experiment [3]; 7.76% in [4]; 2.24% in experiment [5]; 2.08% in experiment [6]. The Percent Effect in [7] is 2.27%; in experiment [8] it was 6.98%; in experiment [9], 6.01%; in [10], 11.1%; in experiment [11] it was -0.117%.
Take `CC(NC(=O)NCc1ccc(Cl)cc1)c1ccccn1` (stereo unspecified): the Percent Effect was -1.55% in experiment [1]; 1.27% in experiment [2]; 3.12% in [3]; 3.62% in experiment [4]; 5.23% in experiment [5]; -6.24% in [6]. For the same compound, the Percent Effect in [7] was 12%; in experiment [8], 12.2%; in [9] it was 2.08%; in [10] it was 0%; in [11] it was -24.6%.
`CCc1nc(C2CCCN2CC(=O)Nc2nncs2)no1` (stereo unspecified): the Percent Effect in experiment [1] was -3.67%; in experiment [2] it was 5.2%; in experiment [3], -3.54%; in [4] it was 12.8%; in [5] it was 3.37%; in [6], -3.2%. In addition, the Percent Effect was 2.53% in experiment [7]; 12.1% in experiment [8]; 10.7% in [9]; 21.9% in experiment [10]; -9.06% in [11].
In the case of `N#Cc1cccc(SCCS(N)(=O)=O)c1`, the Percent Effect in experiment [1] was -3.48%; in experiment [2], 1.39%; in [3], -2.94%; in experiment [4], 14.2%; in experiment [5], 5.15%; in experiment [6], -9.27%. Also, the Percent Effect in experiment [7] is 15.3%; in experiment [8] it was 7.55%; in experiment [9], 0%; in experiment [10], 5.13%; in experiment [11], -3.3%.
`Cc1cnc2c(c1NCc1ccncc1)c(=O)n(C)c(=O)n2C`: the Percent Effect in experiment [1] was -2.14%; in experiment [2] it was 0%; in experiment [3] it was 5.25%; in [4], -12.3%; in [5] it was -5.68%; in experiment [6] it was -11.4%. Also, the Percent Effect in [7] is 17.6%; in experiment [8], 29.2%; in experiment [9], 4.3%; in experiment [10], 10%; in [11], -2.51%.
Take `COCCN(C)C(=O)Nc1ccc2c(ccn2CCOC)c1`: the Percent Effect in [1] is -6.84%; in [2] it was 28.9%; in [3], -12.8%; in experiment [4] it was 0.86%; in experiment [5], 6.33%; in experiment [6] it was -1.18%. In addition, the Percent Effect in experiment [7] is -0.0959%; in [8], 1.75%; in experiment [9], 4.25%; in experiment [10], 13%; in experiment [11], -17.1%.
For the compound `CCC(=O)Nc1ccc(C(C)NC(=O)COCCOC)cc1` (stereo unspecified), the Percent Effect in experiment [1] is 0.243%; in experiment [2], 15.8%; in [3] it was -1.87%; in experiment [4], -5.07%; in experiment [5], 1.46%; in experiment [6] it was -3.55%. Also, the Percent Effect was 15.1% in experiment [7]; 23.5% in experiment [8]; 4.25% in experiment [9]; 15.6% in [10]; -5.61% in experiment [11].
In the case of `COc1ccc(C(=O)N(C)Cc2cccc(C#N)c2)c(OC)c1OC`, the Percent Effect in experiment [1] was -2.52%; in experiment [2] it was 8.11%; in [3] it was -1.05%; in [4], 10.9%; in experiment [5], 1.95%; in experiment [6] it was -2.08%. In addition, the Percent Effect was 14.3% in [7]; 1.4% in experiment [8]; 2.97% in [9]; 3.66% in [10]; -2.24% in experiment [11].
